From PubChem BioAssay
Calls of active or inactive are those of the source. Unless noted, how the calls were made is not given here.

How the values were obtained:
[1] = compound effects on lung adenocarcinoma cell viability – A549, calcein-AM fluorescence, 48 h, basal, profiling panel (AID 1162); conditions: higher = more signal; further: test concentration not given here
[2] = compound effects on differentiated 3T3-L1 adipocyte viability – cell-based, 3T3-L1 adipocytes, calcein-AM fluorescence, 48 h, basal, profiling panel (AID 1163); conditions: 3T3-L1 adipocytes viability, higher = more signal; further: test concentration not given here
[3] = compound effects on hepatocellular carcinoma cell viability – HepG2, calcein-AM fluorescence, 48 h, basal, profiling panel (AID 1164); conditions: higher = more signal; further: test concentration not given here
[4] = compound effects on multiple myeloma cell viability – MM1S, calcein-AM fluorescence, 48 h, basal, profiling panel (AID 1165); conditions: higher = more signal; further: test concentration not given here
[5] = calcein-AM signal in unstimulated myeloma cells – cell-based, calcein-AM fluorescence, 48 h, PK04 Diversity Set, profiling panel (AID 1166); conditions: RPMI8226 myeloma viability, higher = more signal;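 further: cells grown under basal conditions without added stimulus; test concentration not given here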
[6] = JC-1 mitochondrial signal, unstimulated HepG2 cells – cell-based, JC-1 fluorescence, 24 h, 100 nL compound, profiling panel (AID 1167); conditions: HepG2 mitochondrial potential, higher = more signal; further: test concentration not given here
[7] = JC-1 mitochondrial signal, unstimulated adipocytes – cell-based, JC-1 fluorescence, 3T3-L1 adipocytes, 24 h, 100 nL compound, profiling panel (AID 1168); conditions: JC-1 mitochondrial fluorescence, higher = more signal, called active from +8 up or from −8 down; further: test concentration not given here
[8] = JC-1 mitochondrial signal, unstimulated myeloma cells – cell-based, JC-1 fluorescence, RPMI8226, 24 h, 100 nL compound, profiling panel (AID 1169); conditions: JC-1 mitochondrial potential fluorescence, higher = more signal; further: test concentration not given here
[9] = JC-1 mitochondrial signal, unstimulated MM1S myeloma – cell-based, JC-1 fluorescence, 24 h, 100 nL compound, profiling panel (AID 1170); conditions: MM1S mitochondrial potential, higher = more signal; further: test concentration not given here
[10] = resazurin metabolic signal in A549 cells – cell-based, resazurin fluorescence, 24 h, PK04 Diversity Set, profiling panel (AID 1171); conditions: A549 viability, higher = more signal, called active from +8 up or from −8 down; further: test concentration not given here
[11] = resazurin metabolic signal in HepG2 cells – cell-based, resazurin fluorescence, 24 h, PK04 Diversity Set, profiling panel (AID 1172); conditions: HepG2 viability, higher = more signal; further: test concentration not given here
[12] = budding yeast growth changes without added modifier – OD600, strain BY4716, 24 h, basal condition, primary screen (AID 1173); conditions: S. cerevisiae BY4716 growth, OD600, 24 h; higher = more signal, called active from +8 up or from −8 down
[13] = viability profiling in MM1S myeloma cells – cell-based, resazurin fluorescence, basal, 24 h, PK04 Diversity Set, profiling panel (AID 1174); conditions: higher = more signal, called active from +8 up or from −8 down; further: test concentration not given here
[14] = target: Dihydroorotate dehydrogenase (quinone), mitochondrial (Plasmodium falciparum (isolate 3D7)) (UniProt Q08210); assay: inhibition of P. falciparum DHODH – biochemical, C-terminal His tag, absorbance 600 nm, primary screen (AID 1175); conditions: PfDHODH enzyme, DCIP absorbance 600 nm; higher = more signal, called active from +8 up or from −8 down;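 further: recombinant parasite enzyme with a five histidine tag at its C terminus; test concentration not given here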
[15] = inhibition of PAO1 biofilm formation – strain PAO1, LB-PBS medium, absorbance 600 nm, primary screen (AID 1176); further: test concentration not given here; conditions: P. aeruginosa PAO1 growth/biofilm, A600, 12 h; higher = more signal
[16] = growth modulation of vineyard yeast isolate – strain RM11-1a, OD600, basal, 24 h, primary screen (AID 1177);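 further: cultures grown under basal conditions with no added stressor; test concentration not given here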; conditions: S. cerevisiae RM11-1a growth, OD600, 24 h; higher = more signal, called active from +8 up or from −8 down
[17] = growth of efflux-deficient E. coli DRC39 – strain DRC39, OD650, 24 h, E. coli filamentation inducers, primary screen (AID 1178);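 further: growth measured as culture turbidity by optical density at 650 nm; test concentration not given here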; conditions: E. coli DRC39 acrAB, higher = more signal, called active from +8 up or from −8 down
[18] = growth of efflux-deficient E. coli DRC39 – strain DRC39, OD650, 48 h, E. coli filamentation inducers, primary screen (AID 1179);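 further: screen aims at cell division blockers that make cells filament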; conditions: E. coli DRC39 delta-acrAB growth, higher = more signal, called active from +8 up or from −8 down
[19] = viability profiling in RPMI8226 myeloma cells – cell-based, resazurin fluorescence, basal, 24 h, PK04 Diversity Set, profiling panel (AID 1180); conditions: higher = more signal;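 further: RPMI8826 multiple myeloma cell line at 5000 cells per well; test concentration not given here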
[20] = target: E3 ubiquitin-protein ligase XIAP (Homo sapiens) (UniProt P98170); assay: small molecules binding XIAP protein – biophysical, small-molecule microarray, fluorescence 635 nm, primary screen (AID 1181); conditions: higher = more signal;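 further: score merges 667 nm emission and signal to noise over triplicate slides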
E3 ubiquitin-protein ligase XIAP (Homo sapiens), sequence (P98170 whole entry, looked up): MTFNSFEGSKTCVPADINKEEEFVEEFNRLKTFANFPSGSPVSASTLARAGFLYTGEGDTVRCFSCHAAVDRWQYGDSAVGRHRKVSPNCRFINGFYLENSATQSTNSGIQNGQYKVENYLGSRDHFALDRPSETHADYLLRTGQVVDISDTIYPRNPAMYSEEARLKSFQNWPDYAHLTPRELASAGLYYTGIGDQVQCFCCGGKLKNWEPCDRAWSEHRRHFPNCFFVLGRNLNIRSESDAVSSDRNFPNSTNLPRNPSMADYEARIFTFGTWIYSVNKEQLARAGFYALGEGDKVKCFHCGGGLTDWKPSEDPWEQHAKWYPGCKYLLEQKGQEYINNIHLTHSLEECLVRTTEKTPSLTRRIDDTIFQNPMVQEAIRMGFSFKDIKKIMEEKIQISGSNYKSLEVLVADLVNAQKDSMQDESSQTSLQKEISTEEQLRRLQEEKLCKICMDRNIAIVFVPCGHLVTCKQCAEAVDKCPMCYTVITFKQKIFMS

Dihydroorotate dehydrogenase (quinone), mitochondrial (Plasmodium falciparum (isolate 3D7)), sequence (Q08210 whole entry, looked up): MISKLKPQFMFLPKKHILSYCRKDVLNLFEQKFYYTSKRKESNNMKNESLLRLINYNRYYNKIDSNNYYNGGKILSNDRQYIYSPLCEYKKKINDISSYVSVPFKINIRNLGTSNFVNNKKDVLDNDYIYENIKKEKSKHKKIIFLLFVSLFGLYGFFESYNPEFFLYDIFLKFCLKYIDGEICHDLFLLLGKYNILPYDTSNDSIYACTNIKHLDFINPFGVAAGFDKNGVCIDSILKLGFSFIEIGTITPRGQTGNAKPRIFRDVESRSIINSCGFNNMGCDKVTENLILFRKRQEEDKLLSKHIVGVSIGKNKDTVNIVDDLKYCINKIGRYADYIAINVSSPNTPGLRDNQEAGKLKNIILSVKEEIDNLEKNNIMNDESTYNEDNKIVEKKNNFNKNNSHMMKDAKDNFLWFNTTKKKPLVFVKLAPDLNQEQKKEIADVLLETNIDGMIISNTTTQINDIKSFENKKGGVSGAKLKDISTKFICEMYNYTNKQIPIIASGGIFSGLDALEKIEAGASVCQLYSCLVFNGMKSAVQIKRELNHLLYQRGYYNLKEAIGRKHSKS

Row | SMILES | z-score [1] | z-score [2] | z-score [3] | z-score [4] | z-score [5] | z-score [6] | z-score [7] | z-score [8] | z-score [9] | z-score [10] | z-score [11] | z-score [12] | z-score [13] | composite z-score [14] | z-score [15] | z-score [16] | z-score [17] | z-score [18] | z-score [19] | composite z-score [20]
1 | CC1(C)C(=O)C(c2ccccc2)=C2CN3C(=O)N(CCc4ccccc4)C(=O)C3(Cc3ccccc3)C=C21 (stereo not given) | -0.739 | -0.295 | 0.54 | -0.0119 | 0.0826 | 0.000299 | -0.385 (inactive) | -0.871 | -1.52 | 0.199 (inactive) | -0.752 | 1.4 (inactive) | -1.22 (inactive) | 0.362 (inactive) | 0.784 (inactive) | 2.07 (inactive) | 0.0474 (inactive) | 0.222 (inactive) | -0.562 | 0.237
2 | CN1C(=O)C2C=CC(C(O)c3ccc(Br)cc3)N(Nc3ccccc3)C2C1=O (stereo not given) | 0.622 | -0.384 | 1.17 | -0.0257 | -0.119 | -3.16 | -1 (inactive) | 0.0774 | -0.425 | -0.443 (inactive) | 0.0752 | -0.348 (inactive) | -0.26 (inactive) | -0.125 (inactive) | 0.434 (inactive) | 0.732 (inactive) | -0.398 (inactive) | -0.413 (inactive) | 0.296 | -0.0773
3 | COC(=O)[C@@]1(Cc2ccccc2)[C@H]2c3cc(C(=O)N(C)C)n(Cc4ccccc4)c3C[C@H]2CN1C(=O)c1ccccc1 | -1.19 | -0.93 | -0.775 | -0.143 | -0.747 | 1.14 | -0.655 (inactive) | 0.599 | -1.06 | -0.407 (inactive) | -0.853 | 2.1 (inactive) | -1.5 (inactive) | -0.252 (inactive) | 0.246 (inactive) | 1.6 (inactive) | -0.656 (inactive) | -0.411 (inactive) | -1.05 | 0.294
4 | CC(C)N1C(=O)c2ccccc2[C@](C)(C(=O)NCCCN(C)C)[C@@H]1c1ccc(CO)cc1 | 0.415 | 0.302 | 0.446 | -0.0937 | -0.384 | 0.861 | -0.253 (inactive) | -0.13 | 0.413 | 0.565 (inactive) | 0.257 | -0.919 (inactive) | 0.627 (inactive) | 0.0044 (inactive) | -0.522 (inactive) | -0.283 (inactive) | 0.0957 (inactive) | -0.429 (inactive) | 0.842 | 0.0871
5 | CC(C)(C)OC(=O)CC[C@@]1(C(N)=O)N=C(c2ccc(OCCCO)cc2)O[C@@H]1c1ccccc1N=[N+]=[N-] | 1.37 | 0.337 | 2.25 | 1.46 | 0.415 | 0.221 | 0.951 (inactive) | -0.892 | -0.706 | -0.763 (inactive) | 0.55 | -0.231 (inactive) | -0.134 (inactive) | 0.974 (inactive) | -0.18 (inactive) | 0.045 (inactive) | 0.397 (inactive) | 0.529 (inactive) | 0.288 | 0.0908
